Reference: PubChem BioAssay (NCI)
The panel holds about 83,000 compounds, 20% with a hit somewhere; the sample as a whole holds those more often.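 The endpoint reported here, percent growth, reads 100 for growth as untreated, 0 for no net growth and -100 for all cells dead.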 Values without a mark were called inactive. Calls of active or inactive are those of the source. How the source made its calls: active means growth percent below 10; inactive means the rest.

Key:
Experiment in all cases: NCI-60 one-dose screen, 48 h (100 = growth as untreated, 0 = no growth, -100 = all killed)
Conditions in all cases: 10 µM unless noted
SK-MEL-2 melanoma = tested on: SK-MEL-2 melanoma
EKVX NSCLC = tested on: EKVX NSCLC
SN12C renal = tested on: SN12C renal
UO-31 renal = tested on: UO-31 renal
TK-10 renal = tested on: TK-10 renal
ACHN renal = tested on: ACHN renal
CAKI-1 renal = tested on: CAKI-1 renal
MOLT-4 leukemia = tested on: MOLT-4 leukemia
SR leukemia = tested on: SR leukemia
RPMI-8226 leukemia = tested on: RPMI-8226 leukemia
OVCAR-8 ovarian = tested on: OVCAR-8 ovarian
OVCAR-5 ovarian = tested on: OVCAR-5 ovarian
OVCAR-4 ovarian = tested on: OVCAR-4 ovarian
SK-OV-3 ovarian = tested on: SK-OV-3 ovarian
IGROV1 ovarian = tested on: IGROV1 ovarian
OVCAR-3 ovarian = tested on: OVCAR-3 ovarian
HS 578T breast = tested on: HS 578T breast
NCI/ADR-RES ovarian = tested on: NCI/ADR-RES ovarian
CCRF-CEM leukemia = tested on: CCRF-CEM leukemia
A498 renal = tested on: A498 renal

SMILES | growth (SK-MEL-2 melanoma) [%] | growth (EKVX NSCLC) [%] | growth (SN12C renal) [%] | growth (UO-31 renal) [%] | growth (TK-10 renal) [%] | growth (ACHN renal) [%] | growth (CAKI-1 renal) [%] | growth (MOLT-4 leukemia) [%] | growth (SR leukemia) [%] | growth (RPMI-8226 leukemia) [%] | growth (OVCAR-8 ovarian) [%] | growth (OVCAR-5 ovarian) [%] | growth (OVCAR-4 ovarian) | growth (SK-OV-3 ovarian) [%] | growth (IGROV1 ovarian) [%] | growth (OVCAR-3 ovarian) [%] | growth (HS 578T breast) [%] | growth (NCI/ADR-RES ovarian) [%] | growth (CCRF-CEM leukemia) [%] | growth (A498 renal) [%]
S=C(S)NCCc1c[nH]c2ccccc12 | 99.6 | 100 | 91.8 | 62.8 | 128 | 101 | 81.2 | 93.6 | 94.9 | 92.4 | 95.9 | 102 | 111% | 121 | 81.9 | 101 | 99.5 | 101 | – | –
CN(C)CCOC(=O)Nc1ccccc1Cl | 118 | 115 | 104 | 86.6 | 106 | 108 | 97.7 | 99.2 | 104 | 93.1 | 109 | 121 | – | 115 | 106 | 121 | 115 | 105 | 93.4 | –
COc1ccc(Nc2nn3c(-c4ccccc4)cc(-c4ccccc4)nc3c2C(N)=O)c(OC)c1 | 70.1 | 67.7 | 46.4 | 86.9 | 29.7 | 67 | – | 72.3 | – | 71.8 | 27.8 | 63.6 | -8.96% (active) | 63.7 | 91.6 | 46.2 | 56.8 | 30.4 | 73.2 | 70.5
O=C(NCCNc1nccc(-n2ccc3cccnc32)n1)c1ccc(C(F)(F)F)cc1 | 108 | 94.2 | 98.7 | 84 | 134 | 97.6 | 87.6 | 104 | 105 | – | 103 | 106 | 100% | 99.7 | 103 | 109 | 106 | 105 | 101 | –
